Source: PubChem BioAssay (Tox21)
Records with an inconclusive call do not appear. Calls of active or inactive are those of the source. Unless noted, calls come from the whole dose curve.

Columns and labels:
[1] = Nuclear factor erythroid 2-related factor 2/antioxidant responsive element (Nrf2/ARE) small molecule agonists: qHTS cell viability counter screen in human keratinocytes (AID 1919968; active = well fitted curve in the direction sought with a large enough effect in the repeat runs; an effect the other way counts as inactive or inconclusive; note: nearly all actives have a fitted effect of over 55% in size)
Procedure, shortened: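 Seed 1,500 KeratinoSens cells per well, then incubate 5 h at 37 C/5% CO2. Add compounds in DMSO and incubate 23 h. Add CellTiter-Fluor, wait 1 h and read fluorescence.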

[2] = Nuclear factor erythroid 2-related factor 2/antioxidant responsive element (Nrf2/ARE) small molecule agonists: luciferase reporter gene qHTS assay in human keratinocytes (AID 1919969); note: nearly all actives have a fitted effect of over 35% in size
[3] = biological target: Gonadotropin-releasing hormone receptor (Homo sapiens) (UniProt P30968); test: Human gonadotropin-releasing hormone receptor (GnRHR) small molecule agonists, calcium flux assay in GnRHR-HEK293 cells (AID 1920063); note: nearly all actives have a fitted effect of over 35% in size
Gonadotropin-releasing hormone receptor (Homo sapiens), sequence (P30968 whole entry, looked up): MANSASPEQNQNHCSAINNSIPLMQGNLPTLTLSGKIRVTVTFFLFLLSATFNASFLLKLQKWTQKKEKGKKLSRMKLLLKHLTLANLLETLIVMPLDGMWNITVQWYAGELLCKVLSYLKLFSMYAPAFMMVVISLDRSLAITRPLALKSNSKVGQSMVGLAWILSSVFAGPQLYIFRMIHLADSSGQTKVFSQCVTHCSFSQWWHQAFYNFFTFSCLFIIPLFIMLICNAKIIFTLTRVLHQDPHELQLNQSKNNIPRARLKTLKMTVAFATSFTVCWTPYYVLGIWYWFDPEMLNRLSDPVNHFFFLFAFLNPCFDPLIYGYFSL
Procedure, shortened: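 Cells: HEK293 stably expressing human GnRHR. Steps: overnight (18 h) culture, 1 h calcium dye loading at 37 C, compound addition, kinetic fluorescence read at 480/540 nm. Each compound tested at 15 concentrations in triplicate.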

[4] = p53 small molecule agonists, cell-based qHTS assay with human liver microsomes (AID 1963577)
Procedure, shortened: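 Compounds act here after metabolic activation: human liver microsomes and NADPH, both at 0.5 mg/mL final, were co-added to p53RE-bla cells. Incubation ran 16 h at 37 C, followed by LiveBLAzer detection.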

[5] = p53 small molecule agonists, cell-based qHTS assay with rat liver microsomes (AID 1963578)
Procedure, shortened: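 Read-out is beta-lactamase reporter fluorescence (LiveBLAzer, 2 h, room temperature, dark) in p53RE-bla cells treated 16 h at 37 C with compound, rat liver microsomes and NADPH, both 0.5 mg/mL final.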

[6] = p53 small molecule agonists, cell-based qHTS assay with human liver microsomes: qHTS cell viability counter screen (AID 1963579); note: nearly all actives have a fitted effect of over 45% in size
Procedure, shortened: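 Cells carrying the p53 response-element beta-lactamase reporter are treated for 16 h at 37 C with test compounds in the presence of human liver microsomes and NADPH (both 0.5 mg/mL final); ATP-based CellTiter-Glo luminescence then reports viability.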

[7] = p53 small molecule agonists, cell-based qHTS assay with rat liver microsomes: qHTS cell viability counter screen (AID 1963580); note: nearly all actives have a fitted effect of over 45% in size
Procedure, shortened: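 p53RE-bla HCT-116 cells (4,000/well) rested 5 h at 37 C, then given Tox21 compounds in DMSO with rat liver microsomes (0.5 mg/mL final) plus NADPH (0.5 mg/mL final) for 16 h at 37 C. Viability read by CellTiter-Glo luminescence after 30 min at room temperature.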

[8] = p53 small molecule agonists, cell-based qHTS assay: qHTS cell viability counter screen (AID 1963581); note: nearly all actives have a fitted effect of over 45% in size
Procedure, shortened: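 Cells: HCT-116 with p53 response element-driven beta-lactamase. Treatment: 16 h, 37 C, compounds in DMSO. Read: CellTiter-Glo luminescence after 30 min RT.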

[9] = p53 small molecule agonists, cell-based qHTS assay (AID 1963582; active = well fitted activation curve with a large enough effect in the signal ratio in the repeat runs, not every such curve was filed as active; the % refers to the signal ratio)
Procedure, shortened: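 Quantitative HTS in p53RE-bla cells: after a 5 h settling period, compounds delivered in DMSO were left on cells for 16 h at 37 C, and reporter induction was measured as fluorescence following 2 h substrate loading.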

[10] = biological target: 5-hydroxytryptamine receptor 2A (Homo sapiens) (UniProt P28223); test: 5-hydroxytryptamine receptor 2A (HTR2A) small molecule antagonists, cell-based qHTS assay (AID 1963586); note: nearly all actives have a fitted effect of over 45% in size
5-hydroxytryptamine receptor 2A (Homo sapiens), sequence (P28223 whole entry, looked up): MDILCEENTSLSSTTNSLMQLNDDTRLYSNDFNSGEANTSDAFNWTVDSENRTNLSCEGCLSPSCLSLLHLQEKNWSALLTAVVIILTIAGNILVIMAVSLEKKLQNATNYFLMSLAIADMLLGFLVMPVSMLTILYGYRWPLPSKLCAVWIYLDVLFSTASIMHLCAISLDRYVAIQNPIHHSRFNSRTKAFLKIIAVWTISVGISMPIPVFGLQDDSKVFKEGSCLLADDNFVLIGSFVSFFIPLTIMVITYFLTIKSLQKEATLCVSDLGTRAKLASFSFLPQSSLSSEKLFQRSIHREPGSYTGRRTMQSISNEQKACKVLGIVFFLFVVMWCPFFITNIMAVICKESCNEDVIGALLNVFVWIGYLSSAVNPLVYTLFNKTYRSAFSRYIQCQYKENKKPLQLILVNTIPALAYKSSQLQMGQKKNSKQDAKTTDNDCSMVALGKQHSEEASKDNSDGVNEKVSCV
Procedure, shortened: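 Antagonist-mode intracellular calcium assay: DOI (4 nM) added after 5 min compound pre-incubation at room temperature to dye-loaded HTR2A-CHO cells. Fluorescence followed for 3 min, sampled every second.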

[11] = biological target: 5-hydroxytryptamine receptor 2A (Homo sapiens) (UniProt P28223); test: 5-hydroxytryptamine receptor 2A (HTR2A) small molecule agonists, cell-based qHTS assay (AID 1963587); note: nearly all actives have a fitted effect of over 30% in size
Procedure, shortened: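 HTR2A-CHO cells, plated 18 h at 37 C/5% CO2, dye-loaded 1 h at 37 C; compounds in DMSO added by pin tool (agonist mode). Intracellular calcium flux read as kinetic fluorescence on FDSS over 2 min at 1 s intervals.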

[12] = biological target: Muscarinic acetylcholine receptor M1 (Homo sapiens) (UniProt P11229); test: Cholinergic receptor muscarinic 1 (CHRM1) small molecule antagonists, cell-based qHTS assay (AID 1963588); note: nearly all actives have a fitted effect of over 40% in size
Muscarinic acetylcholine receptor M1 (Homo sapiens), sequence (P11229 whole entry, looked up): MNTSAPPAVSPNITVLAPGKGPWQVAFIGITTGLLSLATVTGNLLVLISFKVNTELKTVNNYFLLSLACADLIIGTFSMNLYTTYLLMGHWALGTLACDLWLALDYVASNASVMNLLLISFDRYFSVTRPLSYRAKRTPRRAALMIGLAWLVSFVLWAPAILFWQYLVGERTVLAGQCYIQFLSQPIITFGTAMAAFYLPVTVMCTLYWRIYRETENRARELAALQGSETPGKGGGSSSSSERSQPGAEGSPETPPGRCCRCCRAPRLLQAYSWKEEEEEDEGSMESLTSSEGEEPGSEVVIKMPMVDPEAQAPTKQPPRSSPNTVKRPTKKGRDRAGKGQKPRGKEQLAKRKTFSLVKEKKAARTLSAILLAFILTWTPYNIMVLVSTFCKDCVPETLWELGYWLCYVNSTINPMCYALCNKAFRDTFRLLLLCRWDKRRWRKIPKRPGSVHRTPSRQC
Procedure, shortened: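 CHRM1-CHO calcium-flux assay, antagonist mode. Cells were seeded 18 h, dye-loaded 1 h at 37 C and given compound for 5 min at RT, then acetylcholine was added at 50nM. FDSS fluorescence was read 3 min; 15 concentrations, three runs.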

[13] = biological target: Muscarinic acetylcholine receptor M1 (Homo sapiens) (UniProt P11229); test: Cholinergic receptor muscarinic 1 (CHRM1) small molecule agonists, cell-based qHTS assay (AID 1963589); note: nearly all actives have a fitted effect of over 35% in size
Procedure, shortened: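 Agonist-mode qHTS in CHO cells stably carrying human muscarinic M1. Intracellular calcium is tracked by fluorescence every second after compound transfer; each compound runs at 15 concentrations in three independent runs.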

[14] = cAMP Responsive Elements (CRE) small molecule agonists, cell-based qHTS assay (AID 1963590)
Procedure, shortened: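 Agonist mode qHTS in CRE-bla HEK 293T cells: compounds dosed from DMSO for 3 h at 37 C/5% CO2, followed by LiveBLAzer B/G FRET substrate for 2 h at room temperature.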

[15] = cAMP Responsive Elements (CRE) small molecule antagonists, cell-based qHTS assay (AID 1963591; active = well fitted inhibition curve with a large enough effect in the signal ratio in the repeat runs, not every such curve was filed as active; the % refers to the signal ratio)
Procedure, shortened: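 Antagonist mode: test compounds are co-incubated with the adenylyl cyclase activator NKH477 (0.25 uM final) on CRE-bla HEK293T cells for 3 h at 37 °C, followed by LiveBLAzer substrate loading.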

[16] = biological target: Beta-2 adrenergic receptor (Homo sapiens) (UniProt P07550); test: Adrenergic beta2 receptor (ADRB2) small molecule antagonists, cell-based qHTS assay (AID 1963592); note: series mostly up to about 92 µM; nearly all actives have a fitted effect of over 50% in size
Beta-2 adrenergic receptor (Homo sapiens), sequence (P07550 whole entry, looked up): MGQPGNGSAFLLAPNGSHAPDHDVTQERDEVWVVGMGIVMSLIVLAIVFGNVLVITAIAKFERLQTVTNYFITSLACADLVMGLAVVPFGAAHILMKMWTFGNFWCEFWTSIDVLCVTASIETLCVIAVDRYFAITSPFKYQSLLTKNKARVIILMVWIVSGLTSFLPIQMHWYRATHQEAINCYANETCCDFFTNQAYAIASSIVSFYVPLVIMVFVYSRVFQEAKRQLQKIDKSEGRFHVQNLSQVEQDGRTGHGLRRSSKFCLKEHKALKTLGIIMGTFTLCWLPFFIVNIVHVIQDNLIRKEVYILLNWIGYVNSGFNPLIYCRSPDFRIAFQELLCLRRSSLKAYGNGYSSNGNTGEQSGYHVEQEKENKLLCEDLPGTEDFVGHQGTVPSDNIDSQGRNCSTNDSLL
Procedure, shortened: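 Cells (CHO, stable ADRB2 overexpression) incubated 18-20hr at 37C; compounds added from DMSO; agonist mix (1nM isoproterenol, 100uM IBMX, 25uM Ro-20-1724) added; 0.5hr RT; d2-cAMP and anti-cAMP-cryptate added; 1hr RT; 665/615 nm read.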

[17] = biological target: Beta-2 adrenergic receptor (Homo sapiens) (UniProt P07550); test: Adrenergic beta2 receptor (ADRB2) small molecule agonists, cell-based qHTS assay (AID 1963593);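 note: CHO cells stably overexpressing human ADRB2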
Procedure, shortened: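 CHO cells stably over-expressing ADRB2 were plated overnight at 37C, then dosed with compounds plus a stimulation mix containing 100uM IBMX and 25uM Ro-20-1724 for 0.5hr at room temperature. cAMP was measured by HTRF competition, 1hr.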

[18] = biological target: D(2) dopamine receptor (Homo sapiens) (UniProt P14416); test: Dopamine D2 receptor (DRD2) small molecule antagonists, cell-based qHTS assay (AID 1963595; active = well fitted inhibition curve with a large enough effect in the signal ratio in the repeat runs, with a control signal flat; the % refers to the signal ratio)
D(2) dopamine receptor (Homo sapiens), sequence (P14416 whole entry, looked up): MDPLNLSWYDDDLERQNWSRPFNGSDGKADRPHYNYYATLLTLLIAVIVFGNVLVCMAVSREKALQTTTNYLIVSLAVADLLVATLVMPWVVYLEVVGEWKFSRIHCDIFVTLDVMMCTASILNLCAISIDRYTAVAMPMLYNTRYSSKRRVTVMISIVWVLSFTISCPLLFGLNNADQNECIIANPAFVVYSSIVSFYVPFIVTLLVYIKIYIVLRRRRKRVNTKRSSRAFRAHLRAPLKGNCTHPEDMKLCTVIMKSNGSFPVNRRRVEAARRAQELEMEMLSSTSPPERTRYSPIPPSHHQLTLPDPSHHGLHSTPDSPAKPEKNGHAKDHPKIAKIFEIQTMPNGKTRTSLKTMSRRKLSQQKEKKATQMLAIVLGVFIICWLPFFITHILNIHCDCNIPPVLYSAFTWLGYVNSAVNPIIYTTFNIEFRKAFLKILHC
Procedure, shortened: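 HTRF cAMP read-out at 665 and 620 nm emission (340 nm excitation). Antagonist mode: compounds were tested against 12 nM quinpirole in DRD2-HEK293 cells, with 200 nM NKH477 raising cAMP and 0.1 mM Ro20-1724 blocking its breakdown.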

[19] = biological target: D(2) dopamine receptor (Homo sapiens) (UniProt P14416); test: Dopamine D2 receptor (DRD2) small molecule agonists, cell-based qHTS assay (AID 1963594); note: nearly all actives have a fitted effect of over 35% in size
Procedure, shortened: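 HEK293 cells stably expressing DRD2 were cultured 24 h at 37 C, then given Ro20-1724 (0.1 mM final) and compounds for 10 min at room temperature. NKH477 (200nM) was then added for 30 min. cAMP was read by HTRF.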

[20] = biological target: KiSS-1 receptor (Homo sapiens) (UniProt Q969F8); test: Human kisspeptin (KISS1R) small molecule agonists, calcium flux assay in KISS1R-HEK293 cells (AID 1920064; active = well fitted curve in the direction sought with a large enough effect in the repeat runs; an effect the other way counts as inactive or inconclusive)
KiSS-1 receptor (Homo sapiens), sequence (Q969F8 whole entry, looked up): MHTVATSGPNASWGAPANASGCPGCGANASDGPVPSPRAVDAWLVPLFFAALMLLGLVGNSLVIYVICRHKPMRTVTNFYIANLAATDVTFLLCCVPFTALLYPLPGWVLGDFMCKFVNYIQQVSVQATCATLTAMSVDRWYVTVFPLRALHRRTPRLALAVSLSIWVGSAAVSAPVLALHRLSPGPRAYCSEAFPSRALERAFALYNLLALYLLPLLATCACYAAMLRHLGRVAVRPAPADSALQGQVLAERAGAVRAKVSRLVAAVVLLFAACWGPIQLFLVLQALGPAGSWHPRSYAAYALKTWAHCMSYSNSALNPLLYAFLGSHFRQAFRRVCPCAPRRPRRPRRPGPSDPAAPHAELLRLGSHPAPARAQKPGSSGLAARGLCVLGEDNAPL
Procedure, shortened: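 Cells plated and incubated 18 h; dye added, 1 h at 37 C; compounds in DMSO pinned in; signal read at 480/540 nm every second for 3 min. Each compound tested at 15 concentrations in triplicate.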

Measured: Potency

C=CCOCC1CO1 (stereo not drawn)
not listed: [19] | [20]
inactive: all other assays above

N#CCBr
not listed: [17] | [18] | [20]
inactive: all other assays above

CCCCCCCCCCCOC(=O)c1ccccc1C(=O)OCCCCCCCCCCC
not listed: [18] | [20]
inactive: all other assays above

Cc1ccc([N+](=O)[O-])cc1C
not listed: [4] | [5] | [9]
inactive: all other assays above

CC(C)NC(=O)N1CC(=O)N(c2cc(Cl)cc(Cl)c2)C1=O
not listed: [4] | [14]
inactive: all other assays above

ClCCN1CCOCC1
not listed: [9] | [16] | [17] | [20]
inactive: all other assays above

CCC(=O)O[C@@H]1C=C2CCC3C(CCC4(C)C3CC[C@@H]4OC(=O)CC)C2CC1 (stereo partly drawn)
not listed: [20]
inactive: all other assays above
